Data from article PMC7862700, “An all-to-all approach to the identification of sequence-specific readers for epigenetic DNA modifications on cytosine”.

These sequences were tested against T1, ELF5 (Homo sapiens, UniProt Q9UKW6-2 1-255) (assay: DAPPL (digital affinity profiling via proximity ligation, sequencing); 10 mM Tris-HCl pH 7.5, 50 mM NaCl, 1 mM DTT, 4% glycerol, room temperature, 30 min; GST-TFs on glutathione beads, 16-mer random dsDNA library, 0.1% formaldehyde crosslink after washing; high values mean tight binding). Conditions: protein: recombinant; tags: N-terminal GST; dsDNA, one strand shown.
T1 sequence: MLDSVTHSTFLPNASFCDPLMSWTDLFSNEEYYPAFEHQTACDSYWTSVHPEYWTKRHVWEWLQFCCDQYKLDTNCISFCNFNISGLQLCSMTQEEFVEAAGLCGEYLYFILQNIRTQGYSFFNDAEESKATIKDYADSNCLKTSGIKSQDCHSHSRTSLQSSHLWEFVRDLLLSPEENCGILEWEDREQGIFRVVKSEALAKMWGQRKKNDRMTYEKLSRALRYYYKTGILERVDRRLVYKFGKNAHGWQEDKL
Outline: (§1)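 Sequencing on an Illumina NextSeq500 followed washing, crosslinking with 0.1% formaldehyde, proximity ligation (BsaI/T4 ligase, 1 h, 37 °C) and PCR amplification of pools that had been incubated for 30 min at room temperature with 200 nmole of a random double-stranded 16-mer DNA library in Tris/NaCl/DTT/glycerol buffer. Each pool held DNA-barcoded human transcription factors, expressed in yeast as GST fusions and captured on glutathione beads, plus a tag-only sample. Binding signal is a hexamer's read frequency for a factor divided by its frequency in the tag-only sample.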
In the case of CCTACT, the binding signal was 1.82 fold enrichment (6-mer frequency, TF over GST control). TCCTAG was tested, and the binding signal was 1.41 fold enrichment (6-mer frequency, TF over GST control). For GCACTT, the binding signal was 1.88 fold enrichment (6-mer frequency, TF over GST control). With TATCAT the binding signal was 1.15 fold enrichment (6-mer frequency, TF over GST control). ATAGTA was tested, and the binding signal was 1.13 fold enrichment (6-mer frequency, TF over GST control). With TCATCC the binding signal was 1.6 fold enrichment (6-mer frequency, TF over GST control). CCATAA was tested, and the binding signal was 1.1 fold enrichment (6-mer frequency, TF over GST control). TACGCG was tested, and the binding signal was 1.09 fold enrichment (6-mer frequency, TF over GST control). For TAATCT, the binding signal was 1.46 fold enrichment (6-mer frequency, TF over GST control). With GCTTGC the binding signal was 1.03 fold enrichment (6-mer frequency, TF over GST control). With TTCGTT the binding signal was 1.32 fold enrichment (6-mer frequency, TF over GST control). In the case of TCAACC, the binding signal was 1.07 fold enrichment (6-mer frequency, TF over GST control). TGCTAT was tested, and the binding signal was 1.33 fold enrichment (6-mer frequency, TF over GST control). For CTACTC, the binding signal was 1.29 fold enrichment (6-mer frequency, TF over GST control). ATCAAC was tested, and the binding signal was 1.02 fold enrichment (6-mer frequency, TF over GST control). In the case of CTTGCG, the binding signal was 1.28 fold enrichment (6-mer frequency, TF over GST control). In the case of ATGTTC, the binding signal was 1.32 fold enrichment (6-mer frequency, TF over GST control). In the case of ATGAGC, the binding signal was 1.12 fold enrichment (6-mer frequency, TF over GST control). In the case of AAATCA, the binding signal was 1.22 fold enrichment (6-mer frequency, TF over GST control). In the case of TGACCC, the binding signal was 1.4 fold enrichment (6-mer frequency, TF over GST control). For TAAATT, the binding signal was 1.19 fold enrichment (6-mer frequency, TF over GST control). For TCCTTG, the binding signal was 1.95 fold enrichment (6-mer frequency, TF over GST control). CCATAT was tested, and the binding signal was 1.24 fold enrichment (6-mer frequency, TF over GST control). CTAACT was tested, and the binding signal was 1.21 fold enrichment (6-mer frequency, TF over GST control). For CTGCTT, the binding signal was 1.64 fold enrichment (6-mer frequency, TF over GST control). In the case of AATTAC, the binding signal was 1.33 fold enrichment (6-mer frequency, TF over GST control). TGTGCT was tested, and the binding signal was 1.15 fold enrichment (6-mer frequency, TF over GST control). For ATACAA, the binding signal was 1.08 fold enrichment (6-mer frequency, TF over GST control). TTACTA was tested, and the binding signal was 1.19 fold enrichment (6-mer frequency, TF over GST control). In the case of ACTCGT, the binding signal was 1.24 fold enrichment (6-mer frequency, TF over GST control). For AAACAA, the binding signal was 1.28 fold enrichment (6-mer frequency, TF over GST control). In the case of AAAAAG, the binding signal was 1.24 fold enrichment (6-mer frequency, TF over GST control). CCCGAT was tested, and the binding signal was 1.24 fold enrichment (6-mer frequency, TF over GST control). For TATTCA, the binding signal was 1.24 fold enrichment (6-mer frequency, TF over GST control). In the case of CAATTA, the binding signal was 1.13 fold enrichment (6-mer frequency, TF over GST control). For CTTTTG, the binding signal was 1.28 fold enrichment (6-mer frequency, TF over GST control). ACGTCC was tested, and the binding signal was 1.77 fold enrichment (6-mer frequency, TF over GST control). For CCCTTC, the binding signal was 1.62 fold enrichment (6-mer frequency, TF over GST control). For ATGACA, the binding signal was 1.24 fold enrichment (6-mer frequency, TF over GST control). AATCAA was tested, and the binding signal was 1.16 fold enrichment (6-mer frequency, TF over GST control).

Each sequence was assayed against T2, ETV3 (Homo sapiens, UniProt P41162-2 1-143) in the same assay as above. Conditions: protein: recombinant; tags: N-terminal GST; dsDNA, one strand shown.
T2 sequence: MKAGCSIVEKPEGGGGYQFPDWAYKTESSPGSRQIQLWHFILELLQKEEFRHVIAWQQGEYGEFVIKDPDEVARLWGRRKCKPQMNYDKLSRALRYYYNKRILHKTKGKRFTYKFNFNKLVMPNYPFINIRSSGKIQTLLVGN
Outline: as §1
CCTACT was tested, and the binding signal was 1.77 fold enrichment (6-mer frequency, TF over GST control). For TCCTAG, the binding signal was 1.32 fold enrichment (6-mer frequency, TF over GST control). GCACTT was tested, and the binding signal was 1.94 fold enrichment (6-mer frequency, TF over GST control). For TATCAT, the binding signal was 1.21 fold enrichment (6-mer frequency, TF over GST control). With ATAGTA the binding signal was 1.15 fold enrichment (6-mer frequency, TF over GST control). For TCATCC, the binding signal was 1.55 fold enrichment (6-mer frequency, TF over GST control). CCATAA was tested, and the binding signal was 1.25 fold enrichment (6-mer frequency, TF over GST control). TACGCG was tested, and the binding signal was 1.16 fold enrichment (6-mer frequency, TF over GST control). For TAATCT, the binding signal was 1.28 fold enrichment (6-mer frequency, TF over GST control). With GCTTGC the binding signal was 1.19 fold enrichment (6-mer frequency, TF over GST control). With TTCGTT the binding signal was 1.3 fold enrichment (6-mer frequency, TF over GST control). TCAACC was tested, and the binding signal was 1.16 fold enrichment (6-mer frequency, TF over GST control). With TGCTAT the binding signal was 1.45 fold enrichment (6-mer frequency, TF over GST control). With CTACTC the binding signal was 1.25 fold enrichment (6-mer frequency, TF over GST control). In the case of ATCAAC, the binding signal was 1.12 fold enrichment (6-mer frequency, TF over GST control). In the case of CTTGCG, the binding signal was 1.42 fold enrichment (6-mer frequency, TF over GST control). For ATGTTC, the binding signal was 1.34 fold enrichment (6-mer frequency, TF over GST control). With ATGAGC the binding signal was 1.34 fold enrichment (6-mer frequency, TF over GST control). With AAATCA the binding signal was 1.17 fold enrichment (6-mer frequency, TF over GST control). In the case of TGACCC, the binding signal was 1.39 fold enrichment (6-mer frequency, TF over GST control). In the case of TAAATT, the binding signal was 1.21 fold enrichment (6-mer frequency, TF over GST control). For TCCTTG, the binding signal was 1.36 fold enrichment (6-mer frequency, TF over GST control). For CCATAT, the binding signal was 1.19 fold enrichment (6-mer frequency, TF over GST control). In the case of CTAACT, the binding signal was 1.24 fold enrichment (6-mer frequency, TF over GST control). With CTGCTT the binding signal was 1.75 fold enrichment (6-mer frequency, TF over GST control). In the case of AATTAC, the binding signal was 1.26 fold enrichment (6-mer frequency, TF over GST control). In the case of TGTGCT, the binding signal was 1.18 fold enrichment (6-mer frequency, TF over GST control). With ATACAA the binding signal was 1.08 fold enrichment (6-mer frequency, TF over GST control). In the case of TTACTA, the binding signal was 1.23 fold enrichment (6-mer frequency, TF over GST control). With ACTCGT the binding signal was 1.21 fold enrichment (6-mer frequency, TF over GST control). AAACAA was tested, and the binding signal was 1.3 fold enrichment (6-mer frequency, TF over GST control). For AAAAAG, the binding signal was 1.23 fold enrichment (6-mer frequency, TF over GST control). CCCGAT was tested, and the binding signal was 1.21 fold enrichment (6-mer frequency, TF over GST control). For TATTCA, the binding signal was 1.23 fold enrichment (6-mer frequency, TF over GST control). For CAATTA, the binding signal was 1.18 fold enrichment (6-mer frequency, TF over GST control). In the case of CTTTTG, the binding signal was 1.24 fold enrichment (6-mer frequency, TF over GST control). With ACGTCC the binding signal was 1.61 fold enrichment (6-mer frequency, TF over GST control). In the case of CCCTTC, the binding signal was 1.34 fold enrichment (6-mer frequency, TF over GST control). With ATGACA the binding signal was 1.39 fold enrichment (6-mer frequency, TF over GST control). With AATCAA the binding signal was 1.2 fold enrichment (6-mer frequency, TF over GST control).

Each sequence was assayed against ETV6 (Homo sapiens, UniProt P41212 1-452) in the same assay as above. Conditions: protein: recombinant; tags: N-terminal GST; dsDNA, one strand shown.
Chain of ETV6 (P41212 whole entry): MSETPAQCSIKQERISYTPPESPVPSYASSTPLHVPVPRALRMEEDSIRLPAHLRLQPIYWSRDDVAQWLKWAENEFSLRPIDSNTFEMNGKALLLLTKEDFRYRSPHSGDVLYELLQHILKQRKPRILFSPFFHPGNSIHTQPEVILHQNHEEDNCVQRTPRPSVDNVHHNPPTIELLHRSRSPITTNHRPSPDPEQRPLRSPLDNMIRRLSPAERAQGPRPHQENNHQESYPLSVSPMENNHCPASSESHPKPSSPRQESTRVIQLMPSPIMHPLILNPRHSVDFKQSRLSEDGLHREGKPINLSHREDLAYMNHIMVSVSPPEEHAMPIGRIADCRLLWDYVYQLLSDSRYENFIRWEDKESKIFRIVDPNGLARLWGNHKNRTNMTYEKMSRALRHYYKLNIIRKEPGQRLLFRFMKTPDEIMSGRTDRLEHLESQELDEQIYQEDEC
Outline: as §1
In the case of CCTACT, the binding signal was 1.73 fold enrichment (6-mer frequency, TF over GST control). For TCCTAG, the binding signal was 1.26 fold enrichment (6-mer frequency, TF over GST control). In the case of GCACTT, the binding signal was 2 fold enrichment (6-mer frequency, TF over GST control). With TATCAT the binding signal was 1.05 fold enrichment (6-mer frequency, TF over GST control). ATAGTA was tested, and the binding signal was 1.25 fold enrichment (6-mer frequency, TF over GST control). With TCATCC the binding signal was 1.38 fold enrichment (6-mer frequency, TF over GST control). For CCATAA, the binding signal was 1.21 fold enrichment (6-mer frequency, TF over GST control). With TACGCG the binding signal was 1.15 fold enrichment (6-mer frequency, TF over GST control). With TAATCT the binding signal was 1.37 fold enrichment (6-mer frequency, TF over GST control). For GCTTGC, the binding signal was 1.15 fold enrichment (6-mer frequency, TF over GST control). For TTCGTT, the binding signal was 1.29 fold enrichment (6-mer frequency, TF over GST control). With TCAACC the binding signal was 1.22 fold enrichment (6-mer frequency, TF over GST control). For TGCTAT, the binding signal was 1.38 fold enrichment (6-mer frequency, TF over GST control). CTACTC was tested, and the binding signal was 1.3 fold enrichment (6-mer frequency, TF over GST control). With ATCAAC the binding signal was 1.1 fold enrichment (6-mer frequency, TF over GST control). In the case of CTTGCG, the binding signal was 1.37 fold enrichment (6-mer frequency, TF over GST control). ATGTTC was tested, and the binding signal was 1.18 fold enrichment (6-mer frequency, TF over GST control). With ATGAGC the binding signal was 1.24 fold enrichment (6-mer frequency, TF over GST control). With AAATCA the binding signal was 1.21 fold enrichment (6-mer frequency, TF over GST control). In the case of TGACCC, the binding signal was 1.28 fold enrichment (6-mer frequency, TF over GST control). TAAATT was tested, and the binding signal was 1.28 fold enrichment (6-mer frequency, TF over GST control). With TCCTTG the binding signal was 1.19 fold enrichment (6-mer frequency, TF over GST control). For CCATAT, the binding signal was 1.15 fold enrichment (6-mer frequency, TF over GST control). With CTAACT the binding signal was 1.29 fold enrichment (6-mer frequency, TF over GST control). CTGCTT was tested, and the binding signal was 1.71 fold enrichment (6-mer frequency, TF over GST control). For AATTAC, the binding signal was 1.38 fold enrichment (6-mer frequency, TF over GST control). In the case of TGTGCT, the binding signal was 1.22 fold enrichment (6-mer frequency, TF over GST control). In the case of ATACAA, the binding signal was 1.12 fold enrichment (6-mer frequency, TF over GST control). TTACTA was tested, and the binding signal was 1.2 fold enrichment (6-mer frequency, TF over GST control). ACTCGT was tested, and the binding signal was 1.16 fold enrichment (6-mer frequency, TF over GST control). With AAACAA the binding signal was 1.31 fold enrichment (6-mer frequency, TF over GST control). With AAAAAG the binding signal was 1.21 fold enrichment (6-mer frequency, TF over GST control). In the case of CCCGAT, the binding signal was 1.06 fold enrichment (6-mer frequency, TF over GST control). With TATTCA the binding signal was 1.3 fold enrichment (6-mer frequency, TF over GST control). For CAATTA, the binding signal was 1.05 fold enrichment (6-mer frequency, TF over GST control). CTTTTG was tested, and the binding signal was 1.46 fold enrichment (6-mer frequency, TF over GST control). In the case of ACGTCC, the binding signal was 1.74 fold enrichment (6-mer frequency, TF over GST control). CCCTTC was tested, and the binding signal was 1.5 fold enrichment (6-mer frequency, TF over GST control). With ATGACA the binding signal was 1.34 fold enrichment (6-mer frequency, TF over GST control). AATCAA was tested, and the binding signal was 1.2 fold enrichment (6-mer frequency, TF over GST control).
